Bioassay records from PubChem.
Shown are actives, neighbours in structure and some others; about 0.58% of the full set was active somewhere.
PKM2 act = qHTS Assay for Activators of Human Muscle isoform 2 Pyruvate Kinase; purified PKM2, Kinase-Glo ATP luminescence, activation; response scale: 0% is enzyme alone, no compound; Potency, µM (series often up to 57.5 µM), usual class: activators; 0.34% of 260,000 active; Pyruvate kinase PKM (Homo sapiens), P14618; note: nearly all actives have a fitted effect of over 55% in size
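Kinase-Glo luminescence reports ATP generated from ADP (0.1 mM) and PEP (0.5 mM) by purified hPK-M2 after 1 h at room temperature, pH 7.2 imidazole buffer; intermediate enzyme activity allows detecting inhibitors and activators.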
B2AR arrestin = qHTS assay of beta-arrestin-biased ligands of beta2-adrenergic receptor; beta-arrestin recruitment to beta2AR, cell-based reporter; Potency, µM (doses to about 46.1 µM), usual class: activators; 0.02% of 330,000 active; AID 492947, 2010; note: nearly all actives have a fitted effect of over 65% in size
Target sequence (P07550 whole entry, looked up): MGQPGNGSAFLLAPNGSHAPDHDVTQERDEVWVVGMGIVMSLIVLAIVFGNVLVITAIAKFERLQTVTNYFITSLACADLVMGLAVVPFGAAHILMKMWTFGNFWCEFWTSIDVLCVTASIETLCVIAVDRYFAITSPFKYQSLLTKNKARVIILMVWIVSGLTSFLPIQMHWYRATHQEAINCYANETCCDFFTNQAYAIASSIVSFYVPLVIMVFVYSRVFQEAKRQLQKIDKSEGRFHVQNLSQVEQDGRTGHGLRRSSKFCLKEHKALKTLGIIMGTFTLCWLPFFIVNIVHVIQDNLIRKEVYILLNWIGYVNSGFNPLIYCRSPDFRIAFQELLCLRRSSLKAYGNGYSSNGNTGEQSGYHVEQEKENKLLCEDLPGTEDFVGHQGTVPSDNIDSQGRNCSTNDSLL
PINK1 modulator = A Quantitative High throughput Screen to Identify Chemical Modulators of PINK1 Expression; Potency, µM (series often up to 76.6 µM), hits mostly activators; PINK1 immunofluorescence, high-content cytometry, 24 h; AID 624263, 2012; 0.2% of 410,000 active; active = well fitted activation curve with a large enough effect; inconclusive = small, poorly fitted or top-dose-only effect; cell line not stated here; note: nearly all actives have a fitted effect of over 65% in size
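Readout is PINK1 immunofluorescence, quantified alongside mitochondrial, cell and nuclear markers by laser-scanning microplate cytometry. Cells from a stable line were exposed to compound titrations (5 concentrations) for 24 hours, with CCCP controls.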
Epigenetic derep = Quantitative High-Throughput Screen for Regulators of Epigenetic Control. murine LDR cells, GFP reporter derepression, 30 h. Potency, µM (top dose mostly 53.9 µM), actives largely listed as activators. 0.2% of 280,000 active; note: nearly all actives have a fitted effect of over 60% in size
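Murine LDR cells carrying a silenced, genomically integrated CMV-driven GFP reporter were exposed to compound for 30 hours at 37 C. After PBS washes, GFP-positive cells (20–120 um objects) were counted by laser-scanning microplate cytometry.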
IL2 activator = qHTS of IL-2 Activators | IL-2 activation reporter assay, cell-based qHTS; stimulated with anti-CD3/CD4/CD28 beads; in transgenic mouse T cells | activation, % (series mostly up to about 46 µM) | 0.065% of 360,000 active; in the data active = activation above about 50%; inconclusive = mostly about 30% to 49%
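EGFP and DsRed fluorescence is measured by plate cytometry in unstimulated transgenic mouse T cells exposed to compound for 60 minutes, then stimulated 18 hours at 37 degrees C with anti-CD3/anti-CD4 beads plus anti-CD28.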
Numbers stand for hits; . = inactive; ? = inconclusive; / = not tested or not shown; [ ] = remark or other dose. Unless noted, calls come from the whole dose curve; as a rule, active = well fitted curve in the direction sought with a large enough effect; inconclusive = small, poorly fitted or top-dose-only effect, or another doubt; inactive = no such curve, though single readings can be large; an effect the other way counts as inactive or inconclusive.

SMILES	PKM2 act	B2AR arrestin	PINK1 modulator	Epigenetic derep	IL2 activator
N#Cc1c(-c2ccc(Cl)cc2)n(O)c2ccccc12	/	/	35µM	/	.
CC(=O)Nc1ccccc1-c1nc(CNC(=O)c2ccc(-c3ccccc3F)cc2)c(C)o1	/	/	.	/	/
OC1(c2cccnc2)CCN(Cc2ccc3c(c2)CN(Cc2cccc(F)c2F)CCO3)CC1	/	/	.	/	/
O=C(COC(=O)c1ccc(NS(=O)(=O)c2cccs2)cc1)NCc1ccco1	14µM	.	.	.	.
CN(C)c1cc[n+](CC(=O)c2ccc(-c3ccccc3)cc2)cc1	.	.	25.1µM	.	.
CC(=O)N(C1=C(Cl)C(=O)c2ccccc2C1=O)C1CCCCC1	3.55µM	.	.	.	.
CCOc1ccc(OCC)c(Nc2nc3ccc(Cl)cc3n3cnnc23)c1	/	/	.	22.4µM	/
CCCCn1c(NC(=O)c2ccccc2Cl)c(C#N)c2nc3ccccc3nc21	.	.	39.8µM	.	.
COc1cccc(CNc2ncnc3sc(C(=O)N4CC5CCC4C5)c(C)c23)c1OC (centres undefined)	/	/	.	/	/
Cn1c2cc(B(O)O)sc2c2cnn(Cc3c(F)cccc3F)c(=O)c21	/	.	/	/	/
CCC1(C2CCN(C(=O)c3coc4c3C(=O)CCC4)CC2)NC(=O)N(CCc2scnc2C)C1=O (centres undefined)	/	/	.	/	/
COCCN(C(=O)/C=C/c1cccc([N+](=O)[O-])c1)c1c(N)n(Cc2ccccc2)c(=O)[nH]c1=O	3.2µM	.	.	.	.
Cn1cc(CN2CCOc3ccc(C(O)C4CCCCC4)cc3C2)cn1 (centres undefined)	/	/	.	/	/
Cn1c2cc(B(O)O)sc2c2cnn(Cc3c(F)cccc3Cl)c(=O)c21	/	.	/	/	/
COc1ccc(-c2c[n+](CC(=O)OC3CC(C)CCC3C(C)C)c3n2CCC3)cc1 (centres undefined)	.	.	39.8µM	.	.
Fc1ccccc1NC(=S)NNc1ncc(C(F)(F)F)cc1Cl	.	.	15.8µM	.	.
CCNc1nc(NCC)nc(OCCOC(=O)c2ccccc2)n1	14.1µM	.	.	.	.
COc1ccccc1CN1CCCC(n2cc(C(=O)N3CCCCC3)nn2)C1 (centres undefined)	/	/	.	/	/
CCOc1ccc(CN2CCOc3ccc(C(O)c4cccnc4)cc3C2)cc1 (centres undefined)	/	/	.	/	/
CC(C)=NNC(=O)c1c(O)c2ccccc2[nH]c1=O	.	.	40µM	.	.
CCOC(=O)N1CCN(C(=O)c2ccc(-c3ccccc3OC)nc2N2CCC(N3CCCC(CO)C3)CC2)CC1 (centres undefined)	/	/	.	/	/
O=S(=O)(NCC1CCC(NS(=O)(=O)c2c(F)cccc2F)CC1)c1ccc2c(c1)OCCO2 (centres undefined)	/	.	.	/	.
O=C(NCc1nnc2n1CCN(Cc1cc3c(cc1Cl)OCO3)CC2)C1CCOC1 (centres undefined)	/	/	.	/	/
COc1ccc(C(=O)N/N=C/c2sc(N3CCOCC3)nc2-c2ccccc2)cc1OC	.	.	.	.	.
COc1ccc(S(=O)(=O)Nc2ccc(-n3cccc3)cc2)cc1	10µM	.	.	.	.
SMILES	PKM2 act	B2AR arrestin	PINK1 modulator	Epigenetic derep	IL2 activator
COC(=O)[C@@]1(Cc2ccc(OC)cc2)[C@H]2c3cc(C(=O)N(C)C)n(Cc4ccc(C)o4)c3C[C@H]2CN1C(=O)c1ccccc1	8.9µM	/	/	?	/
Cc1cccc2c(Nc3ccc4c(c3)OCO4)nc(CN3CCC(N4CCCCC4)CC3)nc12	/	/	.	/	/
COc1ccc(NC(=O)c2[nH]c(C)c(C(C)=O)c2C)cc1Cl	.	.	.	.	.
CCC1=C/C(=C/c2sc3ccccc3[n+]2CC)CC(C)(C)C1	?	.	.	.	.
Cn1c(O)c(N=N/C(=N/c2ccccn2)c2ccccn2)c2cc(Br)ccc21	/	/	/	.	/
Cc1cc(C)cc(CC(Cc2nc3ccccc3[nH]2)c2nc3ccccc3[nH]2)c1 (centres undefined)	.	.	16µM	.	.
O=C(C[n+]1ccccc1)c1ccc(-c2ccccc2)cc1	.	.	.	.	.
CCNc1ncc2nc(-c3cn(C)c4ccccc34)c(=O)n(Cc3cccc(OC)c3)c2n1	/	/	.	/	/
COc1ccc(-n2c(=O)c(CCC(=O)N3CCN(c4cccc(OC)c4)CC3)nc3ccccc32)cc1	/	/	.	/	.
COCCN(C(=O)/C=C/c1ccccc1)c1c(N)n(Cc2ccccc2)c(=O)[nH]c1=O	.	.	.	.	.
CN(C)S(=O)(=O)c1cccc(N=C2NN=C(c3ccccc3)CS2)c1	.	.	32µM	.	.
O=Cc1ccc(O)c2ncccc12	.	6.31µM	.	?	.
CCn1c(/C=C/c2c[nH]c3ccccc23)nc2ccccc2c1=O	.	.	?	.	.
CNC(=O)c1c(NC(=O)c2ccc(S(=O)(=O)N(C)c3ccccc3)cc2)sc2c1CCN(C(C)C)C2	.	.	.	/	62
Cc1cccc(C)c1NC1=C(Cl)C(=O)OC1OC(=O)c1ccccc1 (centres undefined)	.	.	.	.	.
Cc1ccc(N/C=C2/Sc3ccccc3NC2=O)cc1	.	.	39.8µM	?	.
COc1ccc(C2c3ccc(O)cc3Oc3ncn4nc(-c5ccco5)nc4c32)cc1OC (centres undefined)	.	.	.	22µM	.
Cc1ccccc1NC(=S)NNc1ncc(C(F)(F)F)cc1Cl	.	.	.	.	.
Clc1ccccc1-c1nn2c(Cn3cnc4ccccc43)nnc2s1	4µM	.	.	.	.
CC(C)(C)NC(=O)C(c1ccc(F)cc1)N(Cc1ccccc1Cl)C(=O)c1ccn[nH]1 (centres undefined)	/	1µM	.	.	.
N#Cc1cccc(NC(=O)CSc2ccc3c4c(cccc24)C(=O)c2ccccc2-3)c1	.	.	.	5.01µM	.
COc1ccc(/C(O)=C/c2nc3ccccc3n(-c3ccccc3)c2=O)cc1	.	.	?	25.1µM	.
Clc1ccc(/C=N/NC2=Nc3cccc4cccc2c34)cc1	.	.	.	?	70
c1ccc(Cn2nnc3c(NCCN4CCOCC4)ncnc32)cc1	.	.	.	.	.
O=C(Nc1ccc(Br)cc1)c1cccc(S(=O)(=O)Nc2cnc3ccccc3c2)c1	.	.	?	.	.
Cc1cc(SCC(=O)OCC(=O)N2CCN(C(=O)c3ccco3)CC2)c(C)cc1Br	25µM	.	.	.	.
O=C(NC(NC(=S)Nc1cccc(Cl)c1)C(Cl)(Cl)Cl)OCc1ccccc1 (centres undefined)	.	.	7.9µM	.	.
CCOC(=O)c1c(/N=C/N(C)C)sc(/C=N/Nc2ccccc2)c1-c1ccc(Cl)cc1	.	.	.	11µM	.
Cc1ncc2c(c1CNC(=O)c1cncs1)CCN(C(=O)c1ccsc1)C2	/	/	.	/	/
